{"source": "PubChem BioAssay (NCI)", "note": "The panel holds about 83,000 compounds, 20% with a hit somewhere; the sample as a whole holds those more often.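 How to read the values: 0–100, growth inhibition (40 = 60% inhibited); 0, no net growth; -100 to 0, cell death (-40 = 40% of starting cells died; -100 = all dead).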 Values without a mark were called inactive. The calls were made as follows: active = growth percent below 10; inactive = the rest."}
{"tested_on": "OVCAR-4 ovarian", "experiment": "NCI-60 one-dose screen, 48 h (100 = growth as untreated, 0 = no growth, -100 = all killed)", "conditions": "10 µM unless noted"}
{"smiles": "CC1OC(O[C@@H]2[C@H](O)C(CO)OC(O[C@H]3COC(O[C@H]4CC[C@]5(C)[C@H]6CC[C@]78OC[C@@]9(CC[C@](C)(C=O)C[C@H]97)C(=O)C[C@@]8(C)[C@]6(C)CC[C@H]5C4(C)C)[C@@H](O)[C@@H]3O)[C@H]2OC2OC[C@@H](O)[C@@H](O)[C@@H]2O)[C@@H](O)[C@@H](O)[C@H]1O", "note": "(stereo partly specified)", "growth": "91.6%"}
{"smiles": "CC(=O)NC(C)(C)C(=O)N1CCC[C@H]1C(=O)NC(C)(C)C(=O)N[C@@H](C)C(=O)NC(C)(C)C(=O)NC(C)(C)C(=O)N[C@@H](CCC(N)=O)C(=O)NC(C)(C)C(=O)N[C@H](C(=O)NC(C)(C)C(=O)NCC(=O)N[C@@H](CC(C)C)C(=O)NC(C)(C)C(=O)N1CCC[C@H]1C(=O)N[C@H](C(=O)NC(C)(C)C(=O)NC(C)(C)C(=O)N[C@@H](CCC(N)=O)C(=O)N[C@@H](CCC(N)=O)C(=O)N[C@H](CO)Cc1ccccc1)C(C)C)C(C)C", "growth": "24.5% [4.25 µM]"}
{"smiles": "CC1(C)CC[C@]2(C(=O)O)CC[C@]3(C)C(=CCC4[C@@]5(C)C[C@@H](O)[C@@H]6OC(c7cccc([N+](=O)[O-])c7)OC[C@@]6(C)C5CC[C@]43C)C2C1", "note": "(stereo partly specified)", "growth": "83.2%"}
{"smiles": "Oc1ccccc1-c1nnc(SCc2ccc(O)c3ncccc23)n1-c1ccccc1", "growth": "16.3%"}
{"smiles": "O=c1c2c(O)cccc2oc2c3c(cc(O)c12)O[C@H]1OC=C[C@@H]31", "growth": "94.5%"}
{"smiles": "O=C(CN1C(=O)S/C(=C\\c2ccccc2)C1=O)Nc1ccc(C(=O)/C=C/c2cc3ccccc3nc2Cl)cc1", "growth": "41.9%"}
